Measured values taken from PubChem BioAssay (EPA / NIEHS).
The source made the active and inactive calls. Rule for the calls: active = hit-call score of the fitted dose curve at least 0.9, where 1 is the maximum; inactive = score below 0.9.

Key:
[1] = BSK_BE3C_SRB: Viability Assessment in the BioMAP Diversity Plus: BE3C Assay (AID 2283028); settings: primary human bronchial epithelial cells;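 for AC50: fitted both ways so AC50 may mark signal gain or loss versus DMSO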
Method in brief: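 Cytotoxicity read-out: SRB (0.1%) staining of TCA-fixed (10%) human lung bronchial epithelial cells, absorbance 560 nm, 24 h post-dosing. Curves fitted both directions relative to DMSO.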

[2] = read-out: Thrombomodulin, THBD (gene 7056); experiment: BSK_3C_Thrombomodulin: BioMAP Diversity Plus: 3C Assay for Thrombomodulin Biomarker Activity (AID 2283029); settings: primary human endothelial cells (HUVEC); actives raise or lower the signal
Method in brief: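 Human umbilical vein endothelial cells were exposed to chemicals for 24 h; cell-surface thrombomodulin quantified by ELISA, with bidirectional fitting against DMSO baseline.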

[3] = read-out: Urokinase-type plasminogen activator receptor (uPAR), PLAUR (gene 5329); experiment: BSK_4H_uPAR: BioMAP Diversity Plus: 4H Assay for Urokinase-type plasminogen activator receptor (uPAR) Biomarker Activity (AID 2283030); settings: primary human endothelial cells (HUVEC); actives raise or lower the signal
Method in brief: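 uPAR level read by ELISA on HUVEC cultures (BioMAP 4H) 24 h post-dosing, analyzed for gain or loss relative to DMSO. Parallel SRB staining assessed overt cytotoxicity.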

[4] = read-out: Vascular endothelial growth factor receptor 2 (Homo sapiens) (UniProt P35968); experiment: BSK_4H_VEGFRII: BioMAP Diversity Plus: 4H Assay for Vascular endothelial growth factor receptor 2 (VEGFR2) Biomarker Activity (AID 2283031); settings: primary human endothelial cells (HUVEC); actives raise or lower the signal
Method in brief: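 Measured by ELISA after 24 h of compound treatment: VEGFR2 on primary human umbilical vein endothelial cells, fitted in both directions relative to DMSO. Parallel cultures received SRB staining (560 nm) for overt cytotoxicity.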

[5] = read-out: Vascular cell adhesion molecule 1 (VCAM1), VCAM1 (gene 7412); experiment: BSK_4H_VCAM1: BioMAP Diversity Plus: 4H Assay for Vascular cell adhesion molecule 1 (VCAM1) Biomarker Activity (AID 2283033); settings: primary human endothelial cells (HUVEC); actives raise or lower the signal
Method in brief: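 Primary human umbilical vein endothelial cells, 4H stimulation system, treated for 24 h; cell-surface VCAM-1 quantified by ELISA. Bidirectional fitting against DMSO; cytotoxicity tracked by SRB total-protein staining in parallel cultures.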

[6] = read-out: Interferon-gamma inducible Protein 10 (IP10), CXCL10 (gene 3627); experiment: BSK_BE3C_IP10: BioMAP Diversity Plus: BE3C Assay for Interferon-gamma inducible Protein 10 (IP10) Biomarker Activity (AID 2283034); settings: primary human bronchial epithelial cells; actives raise or lower the signal
Method in brief: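 Primary human bronchial epithelial cells, with IP-10 measured by ELISA 24 hours after chemical dosing. Bidirectional fit against DMSO; cytotoxicity checked by SRB total protein staining in parallel cultures.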

[7] = read-out: Monokine induced gamma interferon (MIG), CXCL9 (gene 4283); experiment: BSK_BE3C_MIG: BioMAP Diversity Plus: BE3C Assay for Monokine induced gamma interferon (MIG) Biomarker Activity (AID 2283035); settings: primary human bronchial epithelial cells; actives raise or lower the signal;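 note: MIG protein measured by ELISA in BE3C cultures after 24 h of dosing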
Method in brief: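 ELISA read-out of MIG in human lung bronchial epithelial primary cultures, 24 h post-dosing. Bidirectional curve fit vs DMSO baseline.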

[8] = read-out: Transforming growth factor beta 1 (TGFb1), TGFB1 (gene 7040); experiment: BSK_BE3C_TGFb1: BioMAP Diversity Plus: BE3C Assay for Transforming growth factor beta 1 (TGFb1) Biomarker Activity (AID 2283036); settings: primary human bronchial epithelial cells; actives raise or lower the signal
Method in brief: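 Primary human bronchial epithelial cells dosed with chemical; TGF-b1 measured by ELISA 24 h after dosing. Bidirectional curve fitting against DMSO negative control; SRB total-protein staining in parallel cultures gauged cytotoxicity.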

[9] = read-out: Plasminogen activator inhibitor-1 (PAI1), SERPINE1 (gene 5054); experiment: BSK_BE3C_PAI1: BioMAP Diversity Plus: BE3C Assay for Plasminogen activator inhibitor-1 (PAI1) Biomarker Activity (AID 2283037); settings: primary human bronchial epithelial cells; actives raise or lower the signal
Method in brief: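 Primary human bronchial epithelial cells (BE3C system) exposed 24 h; PAI-1 quantified by ELISA. Parallel sulforhodamine B staining of total protein flags cytotoxicity. Bidirectional fit versus DMSO.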

[10] = read-out: urokinase plasminogen activator (uPA), PLAU (gene 5328); experiment: BSK_BE3C_uPA: BioMAP Diversity Plus: BE3C Assay for urokinase plasminogen activator (uPA) Biomarker Activity (AID 2283038); settings: primary human bronchial epithelial cells; actives raise or lower the signal;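 note: uPA protein level quantified by ELISA in cell cultures; uPA read one day after compound addition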
Method in brief: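 ELISA for uPA on human primary bronchial epithelial cultures 24 h post-treatment, gain or loss against DMSO. Parallel SRB staining (0.1% after 10% TCA fixation, 560 nm) assessed overt cytotoxicity.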

[11] = read-out: Urokinase-type plasminogen activator receptor (uPAR), PLAUR (gene 5329); experiment: BSK_BE3C_uPAR: BioMAP Diversity Plus: BE3C Assay for Urokinase-type plasminogen activator receptor (uPAR) Biomarker Activity (AID 2283039); settings: primary human bronchial epithelial cells; actives raise or lower the signal;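 note: uPAR protein level measured by ELISA on the cells; cells exposed to compound for one day before measurement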
Method in brief: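 Primary human bronchial epithelial cells dosed for 24 h; uPAR quantified by ELISA with bidirectional fitting against DMSO. Overt cytotoxicity assessed in parallel cultures by SRB total-protein staining (0.1% SRB, 560 nm).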

[12] = read-out: Interleukin-6 (IL6), IL6 (gene 3569); experiment: BSK_CASM3C_IL6: BioMAP Diversity Plus: CASM3C Assay for Interleukin-6 (IL6) Biomarker Activity for (AID 2283040); settings: primary human coronary artery smooth muscle cells; actives raise or lower the signal
[13] = read-out: Tissue plasminogen activator (tPA), PLAT (gene 5327); experiment: BSK_BE3C_tPA: BioMAP Diversity Plus: BE3C Assay for Tissue plasminogen activator (tPA) Biomarker Activity (AID 2283041); settings: primary human bronchial epithelial cells; actives raise or lower the signal;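 note: tPA level quantified by ELISA one day after compound addition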
Method in brief: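 Primary human bronchial epithelial cells in the BE3C system, exposed to compound for 24 h. tPA was quantified by ELISA; DMSO served as baseline, with gain or loss of signal fitted. Cytotoxicity checked in parallel cultures by SRB total-protein staining.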

[14] = read-out: Interleukin-8 (IL8), CXCL8 (gene 3576); experiment: BSK_CASM3C_IL8: BioMAP Diversity Plus: CASM3C Assay for Interleukin-8 (IL8) Biomarker Activity (AID 2283042); settings: primary human coronary artery smooth muscle cells; actives raise or lower the signal;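 note: IL-8 protein level quantified by ELISA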
[15] = read-out: Human Leukocyte Antigen - DR isotype (HLADR), HLA-DRA (gene 3122); experiment: BSK_CASM3C_HLADR: BioMAP Diversity Plus: CASM3C Assay for Human Leukocyte Antigen - DR isotype (HLADR) Biomarker Activity (AID 2283043); settings: primary human coronary artery smooth muscle cells; actives raise or lower the signal;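 note: cell-surface HLA-DR protein level quantified by ELISA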
[16] = read-out: Macrophage colony-stimulating factor (MCSF), CSF1 (gene 1435); experiment: BSK_CASM3C_MCSF: BioMAP Diversity Plus: CASM3C Assay for Macrophage colony-stimulating factor (MCSF) Biomarker Activity (AID 2283044); settings: primary human coronary artery smooth muscle cells; actives raise or lower the signal;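 note: M-CSF protein amount quantified by ELISA after 24 h exposure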
[17] = read-out: Low-density lipoprotein receptor (LDLR), LDLR (gene 3949); experiment: BSK_CASM3C_LDLR: BioMAP Diversity Plus: CASM3C Assay for Low-density lipoprotein receptor (LDLR) Biomarker Activity (AID 2283045); settings: primary human coronary artery smooth muscle cells; actives raise or lower the signal;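 note: LDLR protein level on the cell surface quantified by ELISA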
[18] = read-out: Monocyte Chemoattractant Protein-1 (MCP1), CCL2 (gene 6347); experiment: BSK_CASM3C_MCP1: BioMAP Diversity Plus: CASM3C Assay for Monocyte Chemoattractant Protein-1 (MCP1) Biomarker Activity (AID 2283046); settings: primary human coronary artery smooth muscle cells; actives raise or lower the signal;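 note: MCP-1 level quantified by ELISA 24 h after dosing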
[19] = BSK_CASM3C_Proliferation: Cell Proliferation Assessment in the BioMAP Diversity Plus: CASM3C Assay (AID 2283047); settings: primary human coronary artery smooth muscle cells;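 note: sulforhodamine B total protein stain as relative cell number at 560 nm; sub-confluent cells exposed 48 h before staining; fitted both ways against DMSO so gain or loss of cell number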
[20] = read-out: Human Leukocyte Antigen - DR isotype (HLADR), HLA-DRA (gene 3122); experiment: BSK_BE3C_HLADR: BioMAP Diversity Plus: BE3C Assay for Human Leukocyte Antigen - DR isotype (HLADR) Biomarker Activity (AID 2283032); settings: primary human bronchial epithelial cells; actives raise or lower the signal
Method in brief: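 Human primary bronchial epithelial cells (BE3C system) exposed to compound for 24 hours; cell-surface HLA-DR measured by ELISA, fitted bidirectionally relative to DMSO. Total protein by SRB in parallel cultures tracked cytotoxicity.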

Measured: AC50

COC(=O)N(C(=O)N1CO[C@@]2(C(=O)OC)Cc3cc(Cl)ccc3C2=N1)c1ccc(OC(F)(F)F)cc1
active: [1] 5.81 µM | [6] 11 µM | [19] 12.4 µM
inactive: [2] | [3] | [4] | [5] | [7] | [8] | [9] | [10] | [11] | [12] | [13] | [14] | [15] | [16] | [17] | [18]

C=C(C)CN(CC)c1c([N+](=O)[O-])cc(C(F)(F)F)cc1[N+](=O)[O-]
inactive: [1] | [2] | [3] | [4] | [20] | [5] | [6] | [7] | [8] | [9] | [10] | [11] | [12] | [14] | [15] | [16] | [17] | [18] | [19]

CC(C)NC(=O)N1CC(=O)N(c2cc(Cl)cc(Cl)c2)C1=O
inactive: [1] | [2] | [4] | [20] | [5] | [6] | [7] | [8] | [9] | [10] | [11] | [12] | [14] | [15] | [16] | [17] | [18] | [19]
active: [3] 23.1 µM

CCCC(=NOCC)C1=C(O)CC(CC(C)SCC)CC1=O (stereo not drawn)
inactive: [1] | [2] | [3] | [4] | [20] | [5] | [6] | [7] | [8] | [9] | [10] | [11] | [12] | [14] | [15] | [16] | [17] | [18] | [19]

COC(=O)c1c(C(F)F)nc(C(F)(F)F)c(C2=NCCS2)c1CC(C)C
inactive: [1] | [2] | [4] | [7] | [8] | [10] | [11] | [12] | [13] | [14] | [15] | [16] | [17] | [18] | [19]
active: [3] 33.9 µM | [5] 20 µM | [6] 17.7 µM | [9] 3.97 µM

CS(=O)(=O)c1ccc(C(=O)C2C(=O)CCCC2=O)c([N+](=O)[O-])c1
inactive: [1] | [2] | [3] | [4] | [5] | [6] | [7] | [8] | [9] | [10] | [11] | [12] | [13] | [14] | [15] | [16] | [17] | [18] | [19]

CCC(C)n1c(=O)[nH]c(C)c(Br)c1=O (stereo not drawn)
inactive: [1] | [2] | [3] | [4] | [5] | [6] | [7] | [8] | [9] | [10] | [11] | [12] | [13] | [14] | [15] | [16] | [17] | [18] | [19]

CC(C)Nc1nc(Cl)nc(NC(C)C)n1
inactive: [1] | [2] | [4] | [20] | [5] | [6] | [7] | [8] | [9] | [10] | [11] | [12] | [13] | [14] | [15] | [16] | [17] | [18] | [19]

COC(=O)NS(=O)(=O)c1ccc(N)cc1
inactive: [1] | [2] | [3] | [4] | [20] | [5] | [6] | [7] | [8] | [9] | [10] | [11] | [12] | [14] | [15] | [16] | [17] | [18] | [19]

CC(C)C1(C)N=C(c2ncccc2C(=O)O)NC1=O (stereo not drawn)
inactive: [1] | [2] | [3] | [4] | [5] | [6] | [7] | [8] | [9] | [10] | [11] | [12] | [14] | [15] | [16] | [17] | [18] | [19]

CCCCC(C#N)(Cn1cncn1)c1ccc(Cl)cc1 (stereo not drawn)
inactive: [1] | [2] | [3] | [4] | [5] | [6] | [7] | [8] | [9] | [10] | [11] | [12] | [13] | [14] | [15] | [16] | [17] | [18] | [19]

O=C(Nc1ccccc1-c1ccc(Cl)cc1)c1cccnc1Cl
inactive: [1] | [2] | [3] | [4] | [5] | [6] | [7] | [8] | [9] | [10] | [11] | [12] | [14] | [15] | [16] | [17] | [18] | [19]

Nc1c(Cl)c(F)nc(OCC(=O)O)c1Cl
inactive: [1] | [2] | [3] | [4] | [20] | [5] | [6] | [7] | [8] | [9] | [10] | [11] | [12] | [14] | [15] | [16] | [17] | [18] | [19]

CC1(C)C(C(=O)OC(C#N)c2cccc(Oc3ccccc3)c2)C1(C)C (stereo not drawn)
inactive: [2] | [3] | [4] | [5] | [6] | [7] | [8] | [9] | [10] | [11] | [14] | [15] | [16] | [17] | [18]
active: [1] 6.87 µM | [12] 30.9 µM | [19] 13.2 µM
